Test results reported in PubChem BioAssay.
Records with an inconclusive call do not appear. The source made the active and inactive calls. Unless noted, the limit is not given here; nearly all actives have AC50 up to about 26 µM.

Legend:
[1] = viability loss in pontine glioma line – cell-based, SU-DIPG-XVII, MIPE5.0, CellTiter-Glo, qHTS, dose response (AID 1347060); settings: CellTiter-Glo ATP luminescence;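 as to AC50: cells exposed to compound for 48 hours before viability readout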
[2] = viability loss in pontine glioma line – cell-based, SU-DIPG-XIII, MIPE4.0, CellTiter-Glo, qHTS, dose response (AID 1347061; cut-off not given, nearly all actives have AC50 up to about 37 µM;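 also: cells exposed to compound for 48 hours before readout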); settings: CellTiter-Glo ATP luminescence
[3] = viability loss in pontine glioma line – cell-based, JHH-DIPG-1, MIPE4.0, CellTiter-Glo, qHTS, dose response (AID 1347062; cut-off not given, nearly all actives have AC50 up to about 27 µM;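 as to AC50: cells exposed to compound for two days before readout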); settings: JHH-DIPG-1 viability, CellTiter-Glo ATP luminescence
[4] = viability loss in pontine glioma line – cell-based, SU-DIPG-IV, MIPE4.0, CellTiter-Glo, qHTS, dose response (AID 1347063; cut-off not given, nearly all actives have AC50 up to about 30 µM;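 also: compound exposure lasted 48 hours before the viability readout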); settings: CellTiter-Glo ATP luminescence
[5] = viability loss in pontine glioma line – cell-based, SU-DIPG-XIII, MIPE5.0, CellTiter-Glo, qHTS, dose response (AID 1347064; cut-off not given, nearly all actives have AC50 up to about 23 µM;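 as to AC50: cells exposed to compound for 48 hours before the viability read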); settings: CellTiter-Glo ATP luminescence
[6] = viability loss in pontine glioma line – cell-based, SU-DIPG-XXV, MIPE5.0, CellTiter-Glo, qHTS, dose response (AID 1347065); settings: CellTiter-Glo ATP luminescence;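 also: cells exposed to compound for 48 hours before ATP readout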
[7] = growth inhibition of DIPG cells – cell-based, MIPE4.0 library, CellTiter-Glo luminescence, qHTS (AID 1347066; cut-off not given, nearly all actives have AC50 up to about 30 µM;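 also: cells exposed to compound for 48 hours before readout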); settings: SU-DIPG-VI viability, CellTiter-Glo ATP luminescence
[8] = JHH-DIPG-1 glioma cell viability, MIPE5.0 library, CellTiter-Glo luminescence, qHTS (AID 1347067); settings: JHH-DIPG-1 glioma viability, CellTiter-Glo ATP luminescence;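 also: cells exposed to compound for 48 hours before readout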
[9] = growth inhibition of DIPG cells – cell-based, MIPE5.0 library, qHTS (AID 1347068; cut-off not given, nearly all actives have IC50 up to about 30 µM;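 as to IC50: cells exposed to compound for 48 hours before viability readout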); settings: SU-DIPG-XXV viability
[10] = viability loss with induced miR-34 in A549 – imaging, A549 dox-inducible miR-34, nuclei and caspase counts, primary screen (AID 1347080;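 active = compounds whose cell count with miR-34 switched on is under 0.7 times the count with it off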); settings: A549 miR-34 inducible, Hoechst nuclei count, 48 h
[11] = compounds altering HSF1 focus formation in cells – imaging, Selleck Cancer Library (AID 1347162; in the data active = plate-normalised HSF1 focus index below about 0.46); settings: human cells, HSF1 nuclear foci imaging, at 10 µM; SSMD: measured here: HSF1 foci SSMD mean; cell count: measured here: cell number; plate-normalised HSF1 focus index: stronger effect = lower value
[12] = MELAS cybrid and Rieske KO viability enhancers – cell-based, MELAS cybrids, Rieske KO mouse fibroblasts, CellTiter-Glo, primary screen (AID 1508586;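 active = mean z-score across replicates of 1.96 or higher in either the MELAS or the Rieske mutant cell line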;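 also: z relative to plate mean and SD of compound and empty wells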); settings: low glucose
[13] = drug combination growth inhibition, ovarian cancer – cell-based, oncology-focused library, rucaparib conditional, profiling panel (AID 1508598;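 active = normalized viability below 100% at a tested concentration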); settings: patient-derived ovarian cancer cells, CellTiter-Glo viability, 144 h, stronger effect = lower value
[14] = stronger effect = lower value, cell number ratio, induced over uninduced
[15] = measured here: relative caspase fold change +Dox/-Dox
[16] = measured here: total cells with miR-34 induction, stronger effect = lower value
[17] = measured here: total cells without miR-34 induction

CCNC(=O)c1noc(-c2cc(C(C)C)c(O)cc2O)c1-c1ccc(CN2CCOCC2)cc1
inactive: outcome [9] | fold change [10, 14] 1.03 | plate-normalised HSF1 focus index [11] 1.08 | viability ([13]; at 0.000305 µM, OCI-C5x cells, with rucaparib 10 µM, 100% = cells with rucaparib alone) 136% | viability ([13]; at 0.000305 µM, OCI-C5x cells, without rucaparib) 129% | viability ([13]; at 0.000305 µM, OCI-P5x cells, without rucaparib) 112% | viability ([13]; at 0.00122 µM, OCI-C5x cells, with rucaparib 10 µM, 100% = cells with rucaparib alone) 131% | viability ([13]; at 0.00122 µM, OCI-C5x cells, without rucaparib) 137%
1290: cell count [10, 17]
active: AC50 [1] 0.0166 µM | AC50 [2] 0.105 µM | AC50 [3] 0.0743 µM | AC50 [4] 0.0526 µM | AC50 [5] 0.0332 µM | AC50 [6] 0.0118 µM | AC50 [7] 4.69 µM | AC50 [8] 0.0209 µM | z-score ([12]; MELAS cybrid survival, CellTiter-Glo 48 h, stronger effect = higher value) 2.88 | viability ([13]; at 0.000305 µM, OCI-P5x cells, with rucaparib 20 µM, 100% = cells with rucaparib alone) 98% | viability ([13]; at 0.00122 µM, OCI-P5x cells, with rucaparib 20 µM, 100% = cells with rucaparib alone) 69.1% | viability ([13]; at 0.00122 µM, OCI-P5x cells, without rucaparib) 97.9% | viability ([13]; at 0.00488 µM, OCI-C5x cells, with rucaparib 10 µM, 100% = cells with rucaparib alone) 29.2% | viability ([13]; at 0.00488 µM, OCI-C5x cells, without rucaparib) 12.3% | viability ([13]; at 0.00488 µM, OCI-P5x cells, with rucaparib 20 µM, 100% = cells with rucaparib alone) 13.9% | viability ([13]; at 0.00488 µM, OCI-P5x cells, without rucaparib) 5.95% | viability ([13]; at 0.0195 µM, OCI-C5x cells, with rucaparib 10 µM, 100% = cells with rucaparib alone) 9.68% | viability ([13]; at 0.0195 µM, OCI-C5x cells, without rucaparib) 9.96% | viability ([13]; at 0.0195 µM, OCI-P5x cells, with rucaparib 20 µM, 100% = cells with rucaparib alone) 6.4% | viability ([13]; at 0.0195 µM, OCI-P5x cells, without rucaparib) 4.69% | viability ([13]; at 0.0781 µM, OCI-C5x cells, with rucaparib 10 µM, 100% = cells with rucaparib alone) 9.48% | viability ([13]; at 0.0781 µM, OCI-C5x cells, without rucaparib) 9.56% | viability ([13]; at 0.0781 µM, OCI-P5x cells, with rucaparib 20 µM, 100% = cells with rucaparib alone) 6.42% | viability ([13]; at 0.0781 µM, OCI-P5x cells, without rucaparib) 4.47% | viability ([13]; at 0.313 µM, OCI-C5x cells, with rucaparib 10 µM, 100% = cells with rucaparib alone) 8.98% | viability ([13]; at 0.313 µM, OCI-C5x cells, without rucaparib) 9.43% | viability ([13]; at 0.313 µM, OCI-P5x cells, with rucaparib 20 µM, 100% = cells with rucaparib alone) 5.55% | viability ([13]; at 0.313 µM, OCI-P5x cells, without rucaparib) 3.94% | viability ([13]; at 1.25 µM, OCI-C5x cells, with rucaparib 10 µM, 100% = cells with rucaparib alone) 10.6% | viability ([13]; at 1.25 µM, OCI-C5x cells, without rucaparib) 9.54% | viability ([13]; at 1.25 µM, OCI-P5x cells, with rucaparib 20 µM, 100% = cells with rucaparib alone) 4.83% | viability ([13]; at 1.25 µM, OCI-P5x cells, without rucaparib) 3.83% | viability ([13]; at 5 µM, OCI-C5x cells, with rucaparib 10 µM, 100% = cells with rucaparib alone) 9.11% | viability ([13]; at 5 µM, OCI-C5x cells, without rucaparib) 9.15% | viability ([13]; at 5 µM, OCI-P5x cells, with rucaparib 20 µM, 100% = cells with rucaparib alone) 3.61% | viability ([13]; at 5 µM, OCI-P5x cells, without rucaparib) 2.59%
2.25: SSMD [11]
7410: cell count [11]
0.0253: z-score ([12]; Rieske KO mouse fibroblast survival, CellTiter-Glo 72 h)
0.796: fold change [10, 15]
1340: cell count [10, 16]

COc1cccc2c(NCc3ccccc3)nc(-n3c(N)nc4ccccc43)nc12
active: AC50 [1] 3.72 µM | AC50 [3] 9.35 µM | AC50 [4] 3.32 µM | AC50 [5] 3.32 µM | AC50 [6] 2.63 µM | AC50 [7] 2.64 µM | AC50 [8] 2.95 µM | IC50 [9] 2.95 µM
inactive: outcome [2]

COc1cc2nc(-c3ccc(N4CCN(C)CC4)cc3)nc(NCCN3CCOCC3)c2cc1OC
inactive: outcome [9]
active: AC50 [1] 14.8 µM | AC50 [2] 0.332 µM | AC50 [3] 0.332 µM | AC50 [4] 0.132 µM | AC50 [5] 9.34 µM | AC50 [6] 8.33 µM | AC50 [7] 0.118 µM | AC50 [8] 16.6 µM

O=C(O)[C@@H](c1ccc(OCc2ccc3ccccc3n2)cc1)C1CCCC1
inactive: outcome [1] | outcome [2] | outcome [3] | outcome [4] | outcome [5] | outcome [6] | outcome [7] | outcome [8] | outcome [9]

C=CCNC1=C2C[C@@H](C)C[C@H](OC)[C@H](O)[C@@H](C)/C=C(\C)[C@H](OC(N)=O)[C@@H](OC)/C=C\C=C(/C)C(=O)NC(=CC1=O)C2=O
active: AC50 [1] 1.18 µM | AC50 [2] 1.05 µM | AC50 [3] 2.64 µM | AC50 [4] 0.118 µM | AC50 [6] 7.42 µM | AC50 [7] 14.8 µM | AC50 [8] 0.934 µM | IC50 [9] 10.5 µM
1.33: fold change [10, 15]
1940: cell count [10, 16]
1900: cell count [10, 17]
inactive: outcome [5] | fold change [10, 14] 1.02

COc1ccc(S(=O)(=O)Nc2cc(-c3c(O)ccc4ccccc34)c(O)c3ccccc23)cc1
active: AC50 [1] 0.105 µM | AC50 [2] 13.2 µM | AC50 [3] 18.7 µM | AC50 [4] 7.43 µM | AC50 [5] 3.32 µM | AC50 [6] 2.35 µM | AC50 [7] 4.69 µM | AC50 [8] 2.95 µM
inactive: outcome [9]

CCn1cc(-c2ccnc3[nH]c(-c4cccc(CN(C)C)c4)cc23)c(-c2ccc(NC(=O)N(C)C)cc2)n1
active: AC50 [1] 0.59 µM | AC50 [2] 13.2 µM | AC50 [3] 16.6 µM | AC50 [4] 0.209 µM | AC50 [5] 8.33 µM | AC50 [6] 0.525 µM | AC50 [7] 20.9 µM | AC50 [8] 11.8 µM | IC50 [9] 7.42 µM

Cn1cc(C[C@@H](N)C(=O)O)c2ccccc21
inactive: outcome [1] | outcome [2] | outcome [3] | outcome [4] | outcome [5] | outcome [6] | outcome [7] | outcome [8] | outcome [9]

CC[C@@H](C)[C@H](NC(=O)[C@H](CC1CCCCC1)NC(=O)c1ccno1)C(=O)N1CCC2(CCc3ccccc32)CC1
active: AC50 [6] 11.8 µM
inactive: outcome [1] | outcome [2] | outcome [3] | outcome [4] | outcome [5] | outcome [7] | outcome [8] | outcome [9]

COc1cc(O)c2c(c1)C1OC1C[C@H](O)[C@H](O)C(=O)/C=C\C[C@H](C)OC2=O (some centres undefined)
active: AC50 [1] 0.661 µM | AC50 [2] 0.662 µM | AC50 [3] 5.9 µM | AC50 [4] 4.18 µM | AC50 [5] 0.661 µM | AC50 [6] 0.934 µM | AC50 [7] 13.2 µM | AC50 [8] 4.17 µM | IC50 [9] 18.6 µM

CC(C)(C)c1cc(C(=O)O)c(NC(=O)Nc2ccc3[nH]ncc3c2)s1
inactive: outcome [1] | outcome [2] | outcome [3] | outcome [4] | outcome [5] | outcome [6] | outcome [7] | outcome [8] | outcome [9]
